Test results published in PubChem BioAssay (EPA / NIEHS).
Activity calls are given as the source filed them. How the source made its calls: active means hit-call score of the fitted dose curve at least 0.9, where 1 is the maximum; inactive means score below 0.9.

These compounds were tested on Interleukin-1 alpha (IL1a), IL1A (gene 3552) (assay: BSK_LPS_IL1a: BioMAP Diversity Plus: LPS Assay for Interleukin-1 alpha (IL1a) Biomarker Activity (AID 2283080)). Conditions: primary human HUVEC with PBMC; actives raise or lower the signal.
Procedure: BSK_LPS is a cell-based, multiplexed-readout assay that uses umbilical vein endothelium and peripheral blood mononuclear cells, a human vascular primary cell co-culture, with measurements taken at 24 hours after chemical dosing in a 96-well plate.BSK_LPS_IL1a is an assay component measured in the BSK_LPS assay. It measures IL-a antibody related to regulation of gene expression using ELISA technology.Data from the assay component BSK_LPS_IL1a was analyzed into 1 assay endpoint. This assay endpoint, BSK_LPS_IL1a, was analyzed with bidirectional fitting relative to DMSO as the negative control and baseline of activity. Using a type of binding reporter, gain or loss-of-signal activity can be used to understand changes in the signaling as they relate to the gene IL1A. Furthermore, this assay endpoint can be referred to as a primary readout, because this assay has produced multiple assay endpoints where this one serves a signaling function. To generalize the intended target to other relatable targets, this assay endpoint is annotated to the cytokine intended target family, where the subfamily is interleukins.
The levels of cell surface (or secreted, indicated by the prefix "s") biomarker endpoints were measured by ELISA. Overt cytotoxicity to cells in confluent adherent cultures (all systems other than the BT system) was assessed by measuring total protein levels using sulforhodamine B (SRB) staining in parallel cultures at the time of biomarker measurements, indicated as SRB endpoints. For proliferation assays for adherent cell types, individual cell types are cultured at sub-confluence and relative cell numbers quantified by SRB staining at time points optimized for each system (48 h: 3C and CASM3C systems; 72 h: BT and HDF3CGF systems; 96 h: SAg system). SRB was performed by staining cells with 0.1% SRB after fixation with 10% TCA and reading wells at 560 nm.Viability and proliferation of PBMC (T cells) was quantified by Alamar Blue reduction for the SAg and BT systems. For PBMC viability (referred to as PBMC Cytotoxicity within the assay endpoint names), cells were plated (75,000/well in a 96-well plate) and then chemical samples added for 1 h before addition of activators, SEB and TSST-1 (20 ng/mL final concentration each). Cells were incubated for 90 h. Then, Alamar Blue (20 uL/well) (Invitrogen, Cat DAL1100) was added for 6 h, and the plates were read with a fluorescence microplate reader at 546/580 nm (excitation/emission). For PBMC proliferation, cells were plated and activated as above but incubated for only 16 h prior to addition of Alamar Blue. Plates were read after 6 h.
In the case of `CCCCCCC(CCCCCCCCCCC(=O)OCC(COC(C)=O)OC(C)=O)OC(C)=O` (stereo not given), the outcome is reported as “inactive”.
With `CCCCOC(=O)CCCCC(=O)OCCCC` the outcome was “inactive”.
With `C=CCCCCCCCCCCCC` the outcome was “inactive”.
For `CC(N)=O`, the outcome was “inactive”.
In the case of `CCc1cc(C2=C(C(=O)O)N(c3ccccc3C(F)(F)F)S(=O)(=O)c3ccccc32)cc2c1OCO2`, the outcome is reported as “inactive”.
In the case of `CC(COCC(C)OC(=O)c1ccccc1)OC(=O)c1ccccc1` (stereo not given), the outcome is reported as “inactive”.
In the case of `CC(C)OC(=O)C(C)(C)Oc1ccc(C(=O)c2ccc(Cl)cc2)cc1`, the outcome is reported as “inactive”.
For `Cc1cc(SC2=C(O)C[C@@](CCc3ccc(N)cc3)(C(C)C)OC2=O)c(C(C)(C)C)cc1CO`, the outcome was “inactive”.
For `O=C(O)c1[nH]n(-c2ccc(S(=O)(=O)O)cc2)c(=O)c1N=Nc1ccc(S(=O)(=O)O)cc1`, the outcome was “inactive”.
`Cc1ccc(-c2cc(C(F)(F)F)nn2-c2ccc(S(N)(=O)=O)cc2)cc1` was tested, and the AC50 was 30.5 µM (active).
With `COC(=O)CCC(=O)OC` the outcome was “inactive”.
For `Nc1nc(=S)c2[nH]cnc2[nH]1`, the outcome was “inactive”.
With `CC1(C)C(=O)NC(=O)N1CO` the outcome was “inactive”.
For `N[C@@H](Cc1c[nH]c2ccccc12)C(=O)O`, the outcome was “inactive”.
With `OCC(CO)n1cnc(-c2ccc(F)cc2)c1-c1ccnc(Oc2ccccc2)n1` the AC50 was 0.148 µM (active).
With `Cc1c(C)c2c(c(C)c1O)CCC(C)(COc1ccc(CC3SC(=O)NC3=O)cc1)O2` (stereo not given) the AC50 was 32.7 µM (active).
For `CC(=O)OCC(COC(C)=O)OC(C)=O`, the outcome was “inactive”.
For `COc1ccc(C(=O)Nc2nc3ccccc3c(NCc3ccccc3)c2C#N)cc1`, the outcome was “inactive”.
With `O=C(Oc1ccccc1)c1cccc(C(=O)Oc2ccccc2)c1` the outcome was “inactive”.
With `CC(=O)[C@@]1(O)CC[C@H]2[C@@H]3CCC4=CC(=O)CC[C@]4(C)[C@H]3CC[C@@]21C` the outcome was “inactive”.
In the case of `CCOCCOCCO`, the outcome is reported as “inactive”.
With `CO[C@@H]1COCC[C@@H]1N[C@@H]1CC[C@@](C(=O)N2CCc3ncc(C(F)(F)F)cc3C2)(C(C)C)C1` the outcome was “inactive”.
With `CC(C)NCC(O)c1ccc(O)c(O)c1` (stereo not given) the outcome was “inactive”.
With `NCCOCCOCCN` the outcome was “inactive”.
In the case of `CCN(CC)CCOc1ccc(C(=C(Cl)c2ccccc2)c2ccccc2)cc1`, the AC50 is reported as 8.81 µM (active).
For `C/C=C/C=C/C(=O)O`, the outcome was “inactive”.
For `NC1CCCCC1`, the outcome was “inactive”.
For `c1ccc2occc2c1`, the outcome was “inactive”.
In the case of `CCCCC(CC)CO` (stereo not given), the outcome is reported as “inactive”.
In the case of `CCCCCCC(C=O)=Cc1ccccc1`, the AC50 is reported as 33.6 µM (active).
With `Nc1nc(Cl)nc2c1ncn2[C@H]1C[C@H](O)[C@@H](CO)O1` the AC50 was 1.68 µM (active).
For `NC=O`, the outcome was “inactive”.
In the case of `CCCCCCCCCCCCCCOS(=O)(=O)O`, the outcome is reported as “inactive”.
`CC(C)c1cccc(C(C)C)c1` was tested, and the outcome was “inactive”.
With `C#CC(O)C(CC)CCCC` (stereo not given) the outcome was “inactive”.
In the case of `C=CCc1ccc(OC)c(OC)c1`, the outcome is reported as “inactive”.
`CCCCC(CC)COC(=O)CCCCCCCC(=O)OCC(CC)CCCC` (stereo not given) was tested, and the outcome was “inactive”.
In the case of `O=NO`, the outcome is reported as “inactive”.
`CN(C)CCCN(C)CCCN(C)C` was tested, and the outcome was “inactive”.
For `COC(=O)[C@H]1[C@H]2C[C@@H]3c4[nH]c5cc(OC)ccc5c4CCN3C[C@H]2C[C@@H](OC(=O)c2cc(OC)c(OC)c(OC)c2)[C@@H]1OC`, the AC50 was 22.6 µM (active).
